The values below come from PubChem BioAssay.

Sequence of Tumor necrosis factor receptor superfamily member 10B (Homo sapiens) (O14763 whole entry, looked up): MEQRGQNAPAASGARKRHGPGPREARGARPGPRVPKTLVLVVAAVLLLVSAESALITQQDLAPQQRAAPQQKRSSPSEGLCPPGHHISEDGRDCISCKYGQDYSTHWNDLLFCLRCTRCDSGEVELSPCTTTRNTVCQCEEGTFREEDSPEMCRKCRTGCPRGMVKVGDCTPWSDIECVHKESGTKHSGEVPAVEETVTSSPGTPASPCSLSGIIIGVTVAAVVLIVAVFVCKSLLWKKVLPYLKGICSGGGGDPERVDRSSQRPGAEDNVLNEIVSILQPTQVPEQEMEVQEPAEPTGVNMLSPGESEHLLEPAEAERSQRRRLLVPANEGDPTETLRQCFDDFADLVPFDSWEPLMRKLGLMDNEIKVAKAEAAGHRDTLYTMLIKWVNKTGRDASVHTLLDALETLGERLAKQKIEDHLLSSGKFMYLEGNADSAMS

The first test has as its target Tumor necrosis factor receptor superfamily member 10B (Homo sapiens) (UniProt O14763). Briefly: compound enhancement of TRAIL-induced cell killing – NB7 cells plus caspase-8, luminescence, panel, dose response (AID 652002). The following applies: NB7 neuroblastoma +caspase-8, TRAIL sensitization, luminescence viability, NB7+Caspase-8, with TRAIL, run 1; at 12.5 µM (top of the series).
Turning to `CCCC1(CCC)C(=O)NC(=NCc2ccccc2)NC1=O`, the activity, % sensitization was -11.1%.

For the compound `CC(C)CCn1c(=O)c(C(=O)Nc2ccccc2S(N)(=O)=O)c(O)c2ccccc21`, the activity, % sensitization was -2.11%.

`CCOC(=O)[C@]12Cc3cc4ccccc4cc3[C@H]1N(Cc1ccccc1)C(=O)c1cc(OC)ccc12`: the activity, % sensitization was 23.8%.

Turning to `CCOC(=O)[C@]12Cc3cc4ccccc4cc3[C@H]1N(Cc1ccccc1)C(=O)c1ccccc12`, the activity, % sensitization was determined as 18.4%.

For another test the target is unchanged. The description is as above. The following applies: NB7 neuroblastoma +caspase-8, TRAIL sensitization, luminescence viability, NB7+Caspase-8, with TRAIL, run 2; at 12.5 µM (top of the series).
As to `CCCC1(CCC)C(=O)NC(=NCc2ccccc2)NC1=O`, the activity, % sensitization stood at 5.29%.

In the case of `CC(C)CCn1c(=O)c(C(=O)Nc2ccccc2S(N)(=O)=O)c(O)c2ccccc21`, the activity, % sensitization is -8.54%.

For the compound `CCOC(=O)[C@]12Cc3cc4ccccc4cc3[C@H]1N(Cc1ccccc1)C(=O)c1cc(OC)ccc12`, the activity, % sensitization was 23.6%.

Turning to `CCOC(=O)[C@]12Cc3cc4ccccc4cc3[C@H]1N(Cc1ccccc1)C(=O)c1ccccc12`, the activity, % sensitization is 31.7%.

Test system in a further test: not listed separately
Described as above. The following applies: NB7 neuroblastoma +caspase-8, no TRAIL, compound-alone cytotoxicity counter-screen, luminescence viability, NB7+Caspase-8, run 1; at 12.5 µM (top of the series).
With `CCCC1(CCC)C(=O)NC(=NCc2ccccc2)NC1=O`, the activity, % sensitization was -4.21%.

For the compound `CC(C)CCn1c(=O)c(C(=O)Nc2ccccc2S(N)(=O)=O)c(O)c2ccccc21`, the activity, % sensitization was -27.8%.

As for `CCOC(=O)[C@]12Cc3cc4ccccc4cc3[C@H]1N(Cc1ccccc1)C(=O)c1cc(OC)ccc12`, the activity, % sensitization was 7.37%.

For `CCOC(=O)[C@]12Cc3cc4ccccc4cc3[C@H]1N(Cc1ccccc1)C(=O)c1ccccc12`, the activity, % sensitization is 6.91%.

Test system in a further test: not listed separately
Described as above. The following applies: NB7 neuroblastoma +caspase-8, no TRAIL, compound-alone cytotoxicity counter-screen, luminescence viability, NB7+Caspase-8, run 2; at 12.5 µM (top of the series).
For the compound `CCCC1(CCC)C(=O)NC(=NCc2ccccc2)NC1=O`, the activity, % sensitization is -22.9%.

As for `CC(C)CCn1c(=O)c(C(=O)Nc2ccccc2S(N)(=O)=O)c(O)c2ccccc21`, the activity, % sensitization was -20%.

For the compound `CCOC(=O)[C@]12Cc3cc4ccccc4cc3[C@H]1N(Cc1ccccc1)C(=O)c1cc(OC)ccc12`, the activity, % sensitization amounted to 2.99%.

For the compound `CCOC(=O)[C@]12Cc3cc4ccccc4cc3[C@H]1N(Cc1ccccc1)C(=O)c1ccccc12`, the activity, % sensitization worked out at 3.45%.
